Data on 40 compounds can be found in PubChem BioAssay (Tox21).

Results filed as inconclusive are left out. Unmarked numbers belong to inactive results. Activity calls are given as the source filed them. The call rests on the fitted dose curve.
On the % scale 0 is the no-effect control and ±100 the full control effect.

A short description of the assay: qHTS assay for small molecule disruptors of the mitochondrial membrane potential - cell viability (AID 720634).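 Further: human HepG2 liver cancer cells; nearly all actives have a fitted effect of over 20% in size.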 The note with it: HepG2 viability, ATP luminescence (CellTiter-Glo), 1 h; series mostly up to 83.2 µM; activity change, negative = cytotoxicity: at the top concentration. The text has this: U.S. Tox21 Program National Center for Advancing Translational Sciences [NCATS] NIH Chemical Genomics Center [NCGC] U.S. Environmental Protection Agency [EPA] National Institutes of Environmental Health Sciences [NIEHS] National Toxicology Program [NTP] U.S. Food and Drug Administration [FDA] Tox21 Assay Overview: Mitochondrial membrane potential (MMP), one of the parameters for mitochondrial function, is generated by mitochondrial electron transport chain that creates an electrochemical gradient by a series of redox reactions. This gradient drives the synthesis of ATP, a crucial molecule for various cellular processes. Measuring MMP in living cells is commonly used to assess the effect of chemicals on mitochondrial function; decreases in MMP can be detected using lipophilic cationic fluorescent dyes. […] The dye accumulates in the mitochondria of healthy cells as aggregates, with red fluorescence. The mitochondrial potential decreases and the dye could not accumulate in the mitochondria and remains in the cytoplasm in monomers, with green fluorescence. In addition to the mitochondrial potential assay, these cells were also used to test the cytotoxicity by determining the cell viability in the culture based on the quantitation of ATP present. The cytotoxicity was measured in the same assay well of MMP assay.
Tox21 Assay Protocol Summary: 2,000 HepG2 cells in 5 uL/well were dispensed into black, clear-bottom 1536-well plates using a Multidrop Combi (Thermo Scientific) dispenser. The assay plates were incubated for an overnight at 37 C to allow cells to attach to the wells, followed by the transfer of 23 nL compound or DMSO vehicle by a pin tool (Kalypsys). The plates were incubated for 1 hr at 37 C and 5% CO2, followed by the addition of 5 uL of 2X m-MPI dye into each well using Flying Reagent Dispenser (Aurora Discovery) and then CellTiter-Glo reagent was added at 4 uL/well and incubated 30 min at room temperature. Then luminescence intensity was quantified on a ViewLux CCD-based plate reader.
In general terms: Quantitative high-throughput screening tests each substance at several concentrations.
`C=C(C)C(=O)OCCOC(=O)CC(C)=O`: the “activity change, negative = cytotoxicity” value was 9.92%.

Take `NC(=O)N(O)[C@@H]1COc2cc(OCc3ccccc3)ccc21`: the “activity change, negative = cytotoxicity” value is -12%.

Consider `COc1ccccc1N=Nc1c(S(=O)(=O)O)cc2cc(S(=O)(=O)O)cc(NC(C)=O)c2c1O`, for which the “activity change, negative = cytotoxicity” value is -9.79%.

For `CO[C@H]1O[C@H](CO)[C@@H](O)[C@H](O)[C@H]1O`, the “activity change, negative = cytotoxicity” value is 6.04%.

Turning to `CCN(Cc1cccc(S(=O)(=O)O)c1)c1ccc(C(=C2C=CC(=[N+](CC)Cc3cccc(S(=O)(=O)[O-])c3)C=C2)c2ccccc2)cc1`, the “activity change, negative = cytotoxicity” value is 7.54%.

For `CCOC(=O)C(C)Oc1ccc(Oc2nc3ccc(Cl)cc3o2)cc1` (stereo not given), the “activity change, negative = cytotoxicity” value was -8.46%.

For the compound `CCCCCCCCSCCO`, the “activity change, negative = cytotoxicity” value is 16%.

In the case of `CN1C(=O)CC(C)(c2ccccc2)C1=O` (stereo not given), the “activity change, negative = cytotoxicity” value is -8.64%.

For `CC1=CC(=O)CC(C)(C)C1(O)/C=C/C(C)=C\C(=O)O` (stereo not given), the “activity change, negative = cytotoxicity” value is 4.86%.

As to `CC(=O)[C@H]1CC[C@H]2[C@@H]3C=CC4=CC(=O)CC[C@@]4(C)[C@@H]3CC[C@]12C`, the “activity change, negative = cytotoxicity” value is -17.1% [at 39.1 µM].

As to `CO[Si](C)(OC)OC`, the “activity change, negative = cytotoxicity” value is 6.78%.

Take `CCNC(=O)N1CCN(CCCC(c2ccc(F)cc2)c2ccc(F)cc2)CC1`: the “activity change, negative = cytotoxicity” value was 9.85%.

For the compound `CCCCOC(=O)CCS`, the “activity change, negative = cytotoxicity” value was 7.84%.

Take `CCCCCCCC/C=C\CCCCCCCC(=O)OC(CO)CO`: the “activity change, negative = cytotoxicity” value is 5.02%.

Turning to `CCC(=O)OC/C=C/c1ccccc1`, the “activity change, negative = cytotoxicity” value was 3.03%.

Regarding `CC1=CC(O)CC(C)(C)C1` (stereo not given), the “activity change, negative = cytotoxicity” value was -2.31%.

With `O=C1NCCN1`, the “activity change, negative = cytotoxicity” value was 8.78%.

For `CNC(=S)NC`, the “activity change, negative = cytotoxicity” value is 7.26%.

`COC(OC)(C(=O)c1ccccc1)c1ccccc1`: the “activity change, negative = cytotoxicity” value was -10.9%.

Consider `CCOC(=O)c1ccccc1OC`, for which the “activity change, negative = cytotoxicity” value was 5.48%.

Turning to `CN(C)C(=O)Nc1ccc(Oc2ccc(Cl)cc2)cc1`, the “activity change, negative = cytotoxicity” value is -5.53%.

Consider `CCCCC(CC)CNCC(CC)CCCC` (stereo not given), for which the “activity change, negative = cytotoxicity” value is -3.95%.

As to `CCCCCC=CCC=CCCCCCCCC(=O)OCC`, the “activity change, negative = cytotoxicity” value is -7.32%.

For the compound `CN1CCN(c2c(F)cc3c(=O)c(C(=O)O)cn4c3c2OCN4C)CC1`, the “activity change, negative = cytotoxicity” value was 14.1%.

As for `Cc1cc(S(=O)(=O)O)ccc1N=Nc1c(O)ccc2ccccc12`, the “activity change, negative = cytotoxicity” value is -14.3%.

For the compound `O=C(CCCN1CCC(O)(c2ccc(Br)cc2)CC1)c1ccc(F)cc1`, the “activity change, negative = cytotoxicity” value was 11.8% [at 39.1 µM].

As for `CO/N=C1\CN(c2nc3c(cc2F)c(=O)c(C(=O)O)cn3C2CC2)CC1CN` (stereo not given), the “activity change, negative = cytotoxicity” value was -4.9%.

On to `OC/C(Br)=C(\Br)CO`, for which the “activity change, negative = cytotoxicity” value was -6.29%.

On to `CC1CC(O)CC(C)(C)C1` (stereo not given), for which the Potency result was “inactive”.

In the case of `CC1(C)C2=CCCC(C)(C)[C@]23CC[C@H]1C3`, the “activity change, negative = cytotoxicity” value was 3.83%.

For `Cc1nccn1-c1ccc(Sc2cccc(C3(C(N)=O)CCOCC3)c2)cc1`, the “activity change, negative = cytotoxicity” value is -12%.

On to `Cc1nc2ccccn2c(=O)c1CCN1CCC(C(=O)c2ccc(F)cc2)CC1`, for which the “activity change, negative = cytotoxicity” value is -1.89%.

Take `CC(=O)Nc1ccccc1C`: the “activity change, negative = cytotoxicity” value was -1.73% [at 95.3 µM].

As for `CC(C)(CCl)c1ccccc1`, the “activity change, negative = cytotoxicity” value was 4.76%.

Turning to `CC(=O)Nc1ccc(N)cc1`, the “activity change, negative = cytotoxicity” value is 4.21% [at 95.3 µM].

For the compound `O=C(N[C@@H](c1ccccc1)[C@@H]1CCCCN1)c1cccc(C(F)(F)F)c1Cl`, the “activity change, negative = cytotoxicity” value was -4.39%.

As to `CC1(C)C(=O)N(Br)C(=O)N1Cl`, the “activity change, negative = cytotoxicity” value is 18.5%.

Consider `CCN(CC)CCNC(=O)c1ccc(NC(C)=O)cc1`, for which the “activity change, negative = cytotoxicity” value is -2.63%.

Turning to `CC(C)=CC=O`, the “activity change, negative = cytotoxicity” value was 9.11% [at 95.3 µM].

As to `CCCCC(CC)C(=O)OCCOCCOCCOCCOC(=O)C(CC)CCCC` (stereo not given), the “activity change, negative = cytotoxicity” value is -20.2%.
